Sampled rows, rich in hits. Any-hit rate of the full collection: about 1.4%.
mIDH1 inhibitor = blocks human mutant IDH1 R132H enzyme | IDH1-R132H enzyme, NADPH consumption, diaphorase/resazurin fluorescence | Potency, µM (series often up to 76.6 µM), hits mostly inhibitors | actives 0.093% (n = 390,000) | AID 602179; also: nearly all actives have a fitted effect of over 65% in size
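IDH1-R132H (0.5 ug/mL) preincubated 30 min with compound, then NADPH (0.016 mM) and alpha-KG (2 mM) added; 80 min at RT, pH 7.5. Remaining NADPH coupled via diaphorase/resazurin to fluorescence (540/590 nm); concentration-response curves normalized to no-enzyme control.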
rTrxR1 inhibitor = blocks rat thioredoxin reductase 1 | recombinant rTrxR1, NADPH fluorescence consumption, selenite substrate | Potency, µM (highest dose often 114 µM), most hits filed as inhibitors | actives 1% (n = 390,000) | AID 588453; also: nearly all actives have a fitted effect of over 65% in size
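Rat TrxR1 (90 nM in the dispensed reagent) was pre-reduced with 400 uM NADPH for 5 min at room temperature, then incubated with compound for 15 min. After 400 uM selenite was added, NADPH fluorescence (Ex 340/Em 450 nm) was followed for 8 min.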
TrxR1 substrate = rat thioredoxin reductase 1 substrate activity; AID 588456; actives 0.01% (n = 390,000); Potency, µM (doses to about 114 µM); purified TrxR1 substrate turnover, NADPH consumption readout; also: nearly all actives have a fitted effect of over 50% in size
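Rat TrxR1, dispensed at 90 nM, was prereduced with 400 uM NADPH (final) for 5 min at ~22 deg C, then incubated with compound 15 min before 400 uM selenite. A first-read NADPH fluorescence drop versus no-compound background flagged substrates.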
PKM2 activator = PKM2 (human) enzyme activation; Potency, µM (series often up to 57.5 µM), actives largely listed as activators; P14618; actives 0.34% (n = 260,000); purified PKM2, Kinase-Glo ATP luminescence, activation; response scale: 0% is enzyme alone, no compound; AID 1631; also: nearly all actives have a fitted effect of over 55% in size
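ATP formation by purified human PK-M2, quantified via coupled luciferase luminescence after 1 h at room temperature with 0.1 mM ADP and 0.5 mM PEP final.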
GLS inh = glutaminase GLS (human) inhibition; Potency, µM (top dose mostly 45.5 µM), most hits filed as inhibitors; AID 624170; GLS enzymatic activity, qHTS titration; actives 0.21% (n = 410,000)
Target sequence (O94925 whole entry, looked up): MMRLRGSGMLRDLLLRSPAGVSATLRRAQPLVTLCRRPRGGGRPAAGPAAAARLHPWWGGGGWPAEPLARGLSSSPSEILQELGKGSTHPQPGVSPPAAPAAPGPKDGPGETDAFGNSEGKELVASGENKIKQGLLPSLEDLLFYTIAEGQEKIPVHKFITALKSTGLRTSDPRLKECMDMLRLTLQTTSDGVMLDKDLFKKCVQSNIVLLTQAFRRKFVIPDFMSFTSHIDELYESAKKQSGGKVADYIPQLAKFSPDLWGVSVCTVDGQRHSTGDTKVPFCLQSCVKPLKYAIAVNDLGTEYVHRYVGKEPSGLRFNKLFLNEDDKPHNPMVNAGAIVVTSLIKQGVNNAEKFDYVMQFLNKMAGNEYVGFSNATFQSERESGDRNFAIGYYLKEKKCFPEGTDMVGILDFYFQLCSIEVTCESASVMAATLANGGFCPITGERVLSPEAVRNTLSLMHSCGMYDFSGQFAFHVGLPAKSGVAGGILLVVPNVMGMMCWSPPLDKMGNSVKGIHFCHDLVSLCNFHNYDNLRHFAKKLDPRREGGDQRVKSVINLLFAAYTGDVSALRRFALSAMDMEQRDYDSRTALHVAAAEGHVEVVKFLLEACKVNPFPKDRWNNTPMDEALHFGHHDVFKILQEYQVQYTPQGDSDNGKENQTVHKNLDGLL
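Coupled fluorescence readout: glutamate oxidase/HRP/Amplex Red detect glutamate formed by hKGA from L-glutamine (1 mM solution added). Buffer 45 mM KH2PO4 pH 8.2, 0.02% Tween-20; reads at t0 and 30 min RT.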
LDHA inh = inhibitors of human lactate dehydrogenase A | P00338 | actives 0.15% (n = 480,000) | activity change, % (values are at about 110 or 230 µM) | purified LDHA, NADH/diaphorase-resazurin fluorescence; active compounds read low; in the data active = activity change below about -30%; inconclusive = mostly about -25% to -30%
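Resorufin fluorescence (ex540/em590), read at 0 and 20 min after diaphorase/resazurin addition, reports the NADH left after a 5 min room-temperature reaction of 2 nM human LDH5 with 0.06 mM NADH and 0.2 mM pyruvate.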
Numbers stand for hits; i = inactive; ? = inconclusive; nt = no result given; ! = repeats disagree; [ ] = dose if it differs, or a comment. Unless noted, calls follow the shape of the dose curve; as a rule, active = well fitted curve in the direction sought with a large enough effect; inconclusive = small, poorly fitted or top-dose-only effect, or another doubt; inactive = no such curve, though single readings can be large; an effect the other way counts as inactive or inconclusive.

SMILES	mIDH1 inhibitor	rTrxR1 inhibitor	TrxR1 substrate	PKM2 activator	GLS inh	LDHA inh
O=c1c2cc(C(F)(F)F)ccc2sn1-c1ccccc1	i	nt	nt	nt	11µM	i
O=C(/C=C/c1ccccc1)c1ccc2c(c1)OCCCCO2	i	i	i	i	i	i
Cc1ccc(C2=NN(C(=O)CCl)C(c3ccco3)C2)o1 (stereo not given)	i	22µM	i	i	i	i
COc1ccccc1NC(CC(=O)c1ccccc1)C(=O)OCC(=O)c1ccc(F)cc1 (stereo not given)	i	35µM	i	?	i	i
c1ccc(CCN(Cc2ccccc2)Cc2ccc(OCc3ccccc3)cc2)cc1	nt	nt	nt	nt	nt	i
COC(=O)C1=C(O)/C(=C\c2cc(C)n(-c3ccccc3C)c2C)N=C1C	i	i	i	i	i	i
Cc1cc(C)c(NC(=O)CN)c(C)c1	i	i	i	i	0.89µM	i
Cc1ccccc1/C=N/Nc1nc2ccccc2[nH]1	i	i	i	i	i	i
O=C1/C(=C/N(C(=O)c2ccco2)c2ccc(Br)cc2)Sc2ccccc21	i	14µM	i	i	i	i
O=C(Nc1ccccc1F)N(Cc1ccc(F)cc1)Cc1nc2ccccc2c(=O)[nH]1	?	i	i	i	?	i
Cc1cc(C)cc(N2C(=O)CCSC23C(=O)N(Cc2ccccc2)c2ccccc23)c1 (stereo not given)	?	i	i	nt	i	i
CCOC(=O)c1ccc(N2C(=O)C3C(C2=O)C(C(=O)c2ccc(Cl)cc2)N2CCCC32)cc1 (stereo not given)	i	3.5µM	i	i	i	i
O=[N+]([O-])c1ccc(Sc2nnnn2-c2ccccc2)nc1	i	12.6µM	i	17.8µM	i	i
CCOC(=O)C1Nc2ccc(C(=O)O)cc2C2C=CCC12 (stereo not given)	i	11.2µM	i	i	3.16µM	i
Cc1cccc(N(C(=O)CNC(=O)c2ccco2)C(C(=O)NC2CCCCC2)c2cccnc2)c1 (stereo not given)	i	i	i[0.0914 µM]	i	i	i
O=C1CCCN1CCC12CC3CC(CC(C3)C1)C2	i	i	i	39.8µM	i	i
O=C1OC(Nc2nc(-c3ccc(F)cc3)cs2)c2ccccc21 (stereo not given)	i	56µM	i	nt	i	i
Cc1ccc(-c2n[nH]c(=O)c3ccccc23)cc1S(N)(=O)=O	i	i	i	i	i	-30.2!
Clc1ccccc1Cn1nnc2c(NCC3CC3)ncnc21	i	i	i	8.91µM	i	i
S=C(NCCc1c[nH]c2ccccc12)Nc1cccc(Cl)c1	nt	nt	nt	nt	nt	i
N#C/C(=C/c1ccc(F)cc1)C(=O)c1c[nH]c2cc(F)ccc12	nt	nt	nt	nt	nt	i
COc1cccc(C(Nc2ncc(C(F)(F)F)cc2Cl)c2nccn2C)c1 (stereo not given)	nt	nt	nt	nt	nt	i
Cc1cc(C)cc(NC(=O)C2CCN(c3ncnc4c3sc3ncccc34)CC2)c1	nt	nt	nt	nt	nt	i
Cc1ccc(/C=C/C(=O)NCCc2ccccc2)o1	i	14.1µM	i	i[11.5 µM]	?	i
CCCC(=O)OCCNc1cc(Sc2nc3ccccc3[nH]2)c2nonc2c1[N+](=O)[O-]	i	1µM	i	?	?	i
SMILES	mIDH1 inhibitor	rTrxR1 inhibitor	TrxR1 substrate	PKM2 activator	GLS inh	LDHA inh
CC(=O)N(C1=C(Cl)C(=O)c2ccccc2C1=O)C1CCCCC1	i	?	i	3.5µM	6.3µM	i
Nc1ccc(N2CCCCC2)c2nonc12	i	?	50µM	i	i	i
CNc1ccc(C(=O)OCC(=O)NC(=O)NC2CCCCC2)cc1[N+](=O)[O-]	i	i	i	nt	i	i
COc1ccc(N2C(=O)CC(Sc3nnnn3-c3ccc(F)cc3)C2=O)cc1 (stereo not given)	i	?	i	28µM	i	i
CC(O)CNc1nc2c(c(=O)n(Cc3ccc(Cl)cc3)c(=O)n2C)n1C (stereo not given)	i	i	i	i[11.5 µM]	11µM	i
Cc1onc(-c2c(Cl)cccc2Cl)c1C(=O)NC1C(=O)N2C1SC(C)(C)C2C(=O)O (stereo not given)	i	i	i	i	13µM	i
O=C(CCc1ccccc1)c1ccc2c(c1)OCCCO2	i	i	i	i	i	i
CCOc1ccc(CC(=O)C2C(=O)CC(C)(C)CC2=O)cc1OCC	i	35µM	i	i	i	i
O=C(CSc1nnc(-c2ccccc2)n1Cc1ccccc1)N1CCCC1	i	i	i	i	i	i
O=[N+]([O-])c1ccc(Sc2ccccn2)nc1	i	i	i	i	i	i
O=C(/C=C/c1ccco1)NCCc1ccccc1	i	?	i	i	i	i
CCOc1ccc(-c2cc(OC(=O)c3ccc(OC)cc3)c3c(C)oc(C)c3c(=O)c2)cc1	i	i	i	nt	i	i
COc1ccc(/C=N/N2C(C)CCCC2C)cc1O (stereo not given)	i	i	i	nt	11.2µM	i
Cc1ccc(/C=C/C(=O)Nc2nn[nH]n2)o1	i	50.1µM	i	i	i	i
Cc1ccc2c(CN(Cc3cccs3)C(C)C)cc(=O)oc2c1	nt	nt	nt	nt	nt	i
COc1ccc(NC2CC(=O)N(c3cc([N+](=O)[O-])ccc3C)C2=O)cc1 (stereo not given)	i	i	i	i	7.08µM	i
NS(=O)(=O)c1ccc(-c2ccc(/C=C3\C(=O)Nc4ccccc43)o2)cc1	nt	nt	nt	i	nt	nt
Cc1noc(Cn2cnc3c(Cl)cc(Cl)cc3c2=O)n1	nt	nt	nt	nt	nt	i
C=C(CN(C)C)C(=O)c1ccc(OC2OC(COC(C)=O)C(OC(C)=O)C(OC(C)=O)C2OC(C)=O)cc1 (stereo not given)	i	2.82µM	i[11.4 µM]	nt	i	i
Cn1nc(C(=O)OCC(=O)N2c3ccccc3NC(=O)C2(C)C)c2ccccc2c1=O	nt	nt	nt	nt	nt	i
CCOc1ccc(N2C(=O)CC(NCCNc3ccc([N+](=O)[O-])cn3)C2=O)cc1 (stereo not given)	i	?	i	i	i	i
O=C(Nc1ccc2oc(-c3cccnc3)nc2c1)c1ccc(Br)o1	i	45µM	i	i	i	i
N#Cc1ccc(COC(=O)c2cc3ccccc3[nH]2)cc1	nt	nt	nt	nt	nt	i
CC(=O)O[C@@H]1[C@@H](O)CN[C@@H]1Cc1ccccc1	nt	39.8µM	i	nt	nt	nt
Oc1c(C(Nc2ccccn2)c2ccccc2)cc(Cl)c2cccnc12 (stereo not given)	nt	nt	nt	nt	nt	i
SMILES	mIDH1 inhibitor	rTrxR1 inhibitor	TrxR1 substrate	PKM2 activator	GLS inh	LDHA inh
Fc1ccccc1-c1ccc(-c2nc3ccc(Cl)cn3c2Nc2ccc(Cl)cc2)o1	nt	25.1µM	i	nt	nt	i
COc1ccc(NC(=O)CSc2n[nH]c(-c3ccncc3)n2)c([N+](=O)[O-])c1	i	i	i	i	i	i
Cc1cc(C(=O)OCC(=O)NCC(F)(F)F)c2ccccc2n1	nt	nt	nt	nt	nt	i
CCOC(=O)c1ccc(-n2c(CCC(=O)O)ccc2-c2cccs2)cc1	i	?	i	?	i	i
O=C(C=Cc1cccc(Cl)c1)c1ccccc1	i	40µM	i	nt	i	i
NC(=S)N/N=C/C1=C(c2ccccc2)C2C=CC1C2 (stereo not given)	nt	nt	nt	nt	nt	i
O=C(CCN1CCCC1Cc1ccccc1)c1ccc2c(c1)OCCO2 (stereo not given)	i	0.32µM	i	i	i	i
CCOc1cc2c(cc1NC(=O)CCC(=O)c1ccc(C)cc1)OC(C)C2 (stereo not given)	nt	nt	nt	nt	nt	i
